Reference: PubChem BioAssay (Tox21)
Active and inactive are the calls of the source. Where a call stands in place of a potency, no number is given. The call rests on the fitted dose curve; in most records, active means well fitted curve in the direction sought with a large enough effect in the signal ratio in the repeat runs (not every such curve was filed as active); inconclusive means weak or mixed curves, or effect the other way; inactive means no such curve, though single readings can be large or run the other way; the % refers to the signal ratio.

target: Estrogen receptor (Homo sapiens) (UniProt P03372); assay: qHTS assay to identify small molecule antagonists of the estrogen receptor alpha (ER-alpha) signaling pathway (AID 743069); conditions: HEK293 ER-alpha-UAS-bla, beta-lactamase ratio, antagonist mode; series mostly up to 69.4 µM
Sequence (P03372 whole entry, looked up): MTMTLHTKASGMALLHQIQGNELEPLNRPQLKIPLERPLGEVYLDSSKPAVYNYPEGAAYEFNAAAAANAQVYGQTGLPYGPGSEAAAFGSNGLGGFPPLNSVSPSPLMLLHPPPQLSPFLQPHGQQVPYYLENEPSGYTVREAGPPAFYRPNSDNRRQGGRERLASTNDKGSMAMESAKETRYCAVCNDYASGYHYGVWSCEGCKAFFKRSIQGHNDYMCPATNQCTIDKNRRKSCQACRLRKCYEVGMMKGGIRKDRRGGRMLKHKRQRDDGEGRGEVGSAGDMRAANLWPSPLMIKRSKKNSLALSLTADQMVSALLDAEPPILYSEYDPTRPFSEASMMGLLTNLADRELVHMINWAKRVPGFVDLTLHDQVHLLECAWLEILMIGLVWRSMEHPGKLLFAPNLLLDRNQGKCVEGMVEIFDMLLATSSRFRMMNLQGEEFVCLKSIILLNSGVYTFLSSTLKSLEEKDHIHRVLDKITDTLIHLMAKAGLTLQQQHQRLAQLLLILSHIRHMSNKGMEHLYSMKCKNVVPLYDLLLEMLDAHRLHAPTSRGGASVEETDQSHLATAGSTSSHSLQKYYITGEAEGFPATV
From the text: National Center for Advancing Translational Sciences [NCATS]
NIH Chemical Genomics Center [NCGC]
U.S. Environmental Protection Agency [EPA]
National Institutes of Environmental Health Sciences [NIEHS]
National Toxicology Program [NTP]
U.S. Food and Drug Administration [FDA]
Estrogen receptor (ER), a nuclear hormone receptor, plays an important role in development, metabolic homeostasis and reproduction. Two subtypes of ER, ER-alpha and ER-beta have similar expression patterns with some uniqueness in both types. Endocrine disrupting chemicals (EDCs) and their interactions with steroid hormone receptors like ER causes disruption of normal endocrine function. To identify the compounds that inhibit ER signaling, an ER-alpha-UAS-bla GripTiteTM cell line (Invitrogen, Carlsbad, CA, USA) containing a beta-lactamase reporter gene under the control of an Upstream Activator Sequence (UAS) stably integrated into HEK293 cells was used to screen the Tox21 10K compound library.
Tox21 Assay Protocol Summary:
ER-alpha-bla cells were cultured in assay medium containing 2% charcoal stripped FBS overnight in the culture flasks before the assay was performed. The cells were dispensed at 5,000 cells/5 uL of assay medium per well into black wall/clear-bottom 1536-well plates using a Multidrop Combi (ThermoFisher Scientific, Waltham, MA) dispenser. After the assay plates were incubated at a 37C and 5% CO2 for 4 hr, 23 nL of compounds dissolved in DMSO, positive controls or DMSO only was transferred to the assay plate by a Pintool station (Kalypsys, San Diego, CA), followed by addition of 1 uL of 17beta-estradiol in assay medium using a Flying Reagent Dispenser (Aurora Discovery, San Diego, CA). The plates were incubated at 37C and 5% CO2 for 18 hr. Then 1 uL of LiveBLAzerTM B/G FRET substrate was added using a Flying Reagent Dispenser, the plates were incubated at room temperature for 2 hours, and fluorescence intensity was measured by an Envision plate reader (PerkinElmer, Shelton, CT).
Potency means the concentration at half of the fitted maximal effect.

SMILES	Potency
CCCN(CCC)CCc1c[nH]c2ccccc12	inactive
CC(C)OS(C)(=O)=O	inactive
CCOC(=O)C1(c2ccccc2)CCN(CCC(C#N)(c2ccccc2)c2ccccc2)CC1	6.01 µM [inconclusive] (active)
O=C(Nc1ccc2[nH]ccc2c1)c1cc2cc(F)ccc2n1Cc1cccc(F)c1	inactive
C[C@H]1CC[C@@H]2[C@@H](C)[C@H]3[C@H](C[C@H]4[C@@H]5CC=C6CC(O[C@@H]7O[C@H](CO)[C@H](O)[C@H](O[C@@H]8O[C@H](CO)[C@@H](O)[C@H](O)[C@H]8O)[C@H]7O[C@H]7O[C@@H](C)[C@H](O)[C@@H](O)[C@H]7O)CC[C@]6(C)[C@H]5CC[C@]34C)N2C1 (stereo not given in full)	inactive
CC(C)OC(=O)C(O)(c1ccc(Cl)cc1)c1ccc(Cl)cc1	38.9 µM [inhibitor] (active)
C=CCC1=C(C)C(OC(=O)C2C(C=C(C)C)C2(C)C)CC1=O (stereo not given)	58.3 µM [fluorescent] (active)
CC(C)CCCCCCCOP(=O)(Oc1ccccc1)Oc1ccccc1	inactive
ClC1=C(Cl)[C@]2(Cl)[C@H]3[C@H]([C@H]4C=C[C@H]3C4)[C@@]1(Cl)C2(Cl)Cl	inactive
CC1(C)CN=C(NN=C(/C=C/c2ccc(C(F)(F)F)cc2)/C=C/c2ccc(C(F)(F)F)cc2)NC1	49 µM [cytotoxic] (active)
CC(=O)Nc1ccc2c(c1)Cc1ccccc1-2	inactive
CS(=O)(=O)c1ccc(C(=O)C2C(=O)CCCC2=O)c([N+](=O)[O-])c1	inactive
COP(=O)(OC)SCn1c(=O)oc2cc(Cl)cnc21	inactive
Oc1ccc(C(=C(Cl)Cl)c2ccc(O)cc2)cc1	48.9 µM [inconclusive] (active)
O=[N+]([O-])c1ccc(Oc2ccc(C(F)(F)F)cc2[N+](=O)[O-])cc1	inactive
CC1(C)CC/C(=C/c2ccc(Cl)cc2)C1(O)Cn1cncn1 (stereo not given)	inactive
ClCc1ccc(Cl)cc1Cl	inactive
CC[C@H](C)[C@H]1O[C@]2(C=C[C@@H]1C)C[C@@H]1C[C@@H](C/C=C(\C)[C@@H](O[C@H]3C[C@H](OC)[C@@H](O[C@H]4C[C@H](OC)[C@@H](O)[C@H](C)O4)[C@H](C)O3)[C@@H](C)/C=C/C=C3\CO[C@@H]4[C@H](O)C(C)=C[C@@H](C(=O)O1)[C@]34O)O2	4.59 µM [inconclusive] (active)
CC(=O)C(Cl)(Cl)Cl	1.88 µM [inconclusive] (active)
CCCCCCCCCCCCCC[P+](CCCCCC)(CCCCCC)CCCCCC (tested in a mixture with another compound)	0.246 µM [inconclusive] (active)

SMILES	Potency
N#CCCC(Br)(C#N)CBr (stereo not given)	inactive
CCCCCCCCCBr	inactive
ClC(Cl)=C(c1ccc(Cl)cc1)c1ccc(Cl)cc1	inactive
O=C1c2ccccc2C(=O)C1C(=O)C(c1ccccc1)c1ccc(Cl)cc1 (stereo not given)	5.49 µM [inconclusive] (active)
CC(C)Oc1cccc(NC(=O)c2ccccc2C(F)(F)F)c1	inactive
O=C(CCCN1CCC2(CC1)C(=O)NCN2c1ccccc1)c1ccc(F)cc1	8.49 µM [inconclusive] (active)
BrCBr	inactive
CC(=O)c1cc(C(C)(C)C)cc2c1CCC2(C)C	inactive
CC(C)OC(=S)S	inactive
Clc1ccc(C(c2ccccc2Cl)C(Cl)(Cl)Cl)cc1 (stereo not given)	inactive
Cc1ccc(OP(=O)(Oc2ccccc2)Oc2ccccc2)cc1	inactive
COc1ccc(OC)c(CC(C)N)c1 (stereo not given)	inactive
COC12CC[C@@]3(C[C@@H]1C(C)(O)C(C)(C)C)[C@H]1Cc4ccc(O)c5c4[C@@]3(CCN1CC1CC1)[C@H]2O5 (stereo not given in full)	13.7 µM [inconclusive] (active)
O=C(NC(=O)c1c(F)cccc1F)Nc1cc(Cl)c(OC(F)(F)C(F)F)c(Cl)c1	inactive
CC(C)CC(C)N (stereo not given)	inactive
CC(C)N1C(=O)N(c2ccccc2)CSC1=NC(C)(C)C	49 µM [inconclusive] (active)
CC(C)CCCCCOC(=O)c1ccccc1C(=O)OCCCCCC(C)C	inactive
CCCN(CC)CC1COC2(CCC(C(C)(C)C)CC2)O1 (stereo not given)	inactive
CCCCCCCCCCCCCN1CC(C)OC(C)C1 (stereo not given)	inactive
CC(C)(C)c1ccc(CSc2cnn(C(C)(C)C)c(=O)c2Cl)cc1	0.0055 µM [inconclusive] (active)
